In PubChem BioAssay AID1159580 (chemical genetic matrix, 2015):
The campaign covered roughly 5,500 compounds. About 2,000 (36%) were called active. Not shown: some 18% with an inconclusive outcome. Rule as the data show it: active = normalized growth mostly below about 0.91 (no sharp cut-off); inconclusive = no clear call, values can overlap the other calls; inactive = mostly above about 0.92. The list shows a part of the results.

Experiment: chemical genetic growth profiling, strain panel (AID 1159580);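 also: tested at 20 µM; growth read once vehicle control cultures reached saturation at 30 °C; 1 = growth at the plate median or of vehicle wells; lower values mean less growth of the strain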
Details: S. cerevisiae deletion strains, growth OD

Measured: normalized growth

CN1CCc2cc3c(cc2[C@H]1C1OC(=O)c2c1ccc1c2OCO1)OCO3 (stereo partly specified)
inactive: locus YAL021C, strain ccr4, stronger effect = lower value 1.01 | locus YAL026C, strain drs2, stronger effect = lower value 0.989 | locus YAL030W, strain snc1, stronger effect = lower value 0.982 | locus YBL061C, strain skt5, stronger effect = lower value 0.982 | locus YBR009C, strain hhf1, stronger effect = lower value 0.989 | locus YBR023C, strain chs3, stronger effect = lower value 0.972 | locus YBR171W, strain sec66, stronger effect = lower value 0.997 | locus YBR231C, strain swc5, stronger effect = lower value 0.993 | locus YBR279W, strain paf1, stronger effect = lower value 0.993 | locus YCL011C, strain gbp2, stronger effect = lower value 0.985 | locus YCL016C, strain dcc1, stronger effect = lower value 0.981 | locus YCL061C, strain MRC1, stronger effect = lower value 0.993 | locus YCL069W, strain vba3, stronger effect = lower value 0.986 | locus YCR088W, strain abp1, stronger effect = lower value 0.98 | locus YDL005C, strain med2, stronger effect = lower value 0.988 | locus YDL040C, strain nat1, stronger effect = lower value 0.99 | locus YDR001C, strain nth1, stronger effect = lower value 0.986 | locus YDR069C, strain doa4, stronger effect = lower value 0.974 | locus YDR137W, strain rgp1, stronger effect = lower value 0.971 | locus YDR159W, strain sac3, stronger effect = lower value 0.976 | locus YDR195W, strain ref2 0.957 | locus YDR297W, strain sur2, stronger effect = lower value 0.987 | locus YDR334W, strain swr1, stronger effect = lower value 0.981 | locus YDR335W, strain msn5, stronger effect = lower value 0.996 | locus YDR392W, strain spt3, stronger effect = lower value 0.905 | locus YEL003W, strain gim4, stronger effect = lower value 0.991 | locus YEL037C, strain rad23, stronger effect = lower value 0.971 | locus YEL061C, strain CIN8 (second series), stronger effect = lower value 0.973 | locus YER015W, strain faa2, stronger effect = lower value 0.982 | locus YER016W, strain bim1, stronger effect = lower value 0.989 | locus YER111C, strain swi4, stronger effect = lower value 0.991 | locus YER155C, strain BEM2 (second series), stronger effect = lower value 0.968 | locus YFR010W, strain ubp6, stronger effect = lower value 0.977 | locus YGL167C, strain pmr1, stronger effect = lower value 0.98 | locus YGL173C, strain kem1, stronger effect = lower value 0.988 | locus YGL227W, strain vid30, stronger effect = lower value 0.976 | locus YGL240W, strain doc1, stronger effect = lower value 0.983 | locus YGL253W, strain hxk2, stronger effect = lower value 0.987 | locus YHR013C, strain ard1, stronger effect = lower value 0.959 | locus YHR027C, strain rpn1, stronger effect = lower value 0.993 | locus YHR030C, strain SLT2, stronger effect = lower value 0.985 | locus YHR079C, strain IRE1, stronger effect = lower value 0.989 | locus YHR142W, strain chs7, stronger effect = lower value 1.01 | locus YJL092W, strain hpr5, stronger effect = lower value 0.991 | locus YJL095W, strain BCK1 (second series), stronger effect = lower value 0.988 | locus YJL095W, strain BCK1, stronger effect = lower value 0.987 | locus YJL115W, strain asf1, stronger effect = lower value 0.983 | locus YJL129C, strain trk1, stronger effect = lower value 0.975 | locus YJL154C, strain vps35, stronger effect = lower value 0.985 | locus YJL164C, strain tpk1, stronger effect = lower value 1.01 | locus YJL166W, strain qcr8, stronger effect = lower value 0.999 | locus YJL187C, strain SWE1, stronger effect = lower value 0.986 | locus YJR066W, strain TOR1, stronger effect = lower value 0.93 | locus YKL160W, strain elf1, stronger effect = lower value 1.01 | locus YKR026C, strain gcn3, stronger effect = lower value 0.979 | locus YKR091W, strain srl3, stronger effect = lower value 0.99 | locus YLL001W, strain dnm1, stronger effect = lower value 0.987 | locus YLL026W, stronger effect = lower value 0.983 | locus YLL041C, strain sdh2, stronger effect = lower value 0.994 | locus YLR027C, strain aat2, stronger effect = lower value 0.976 | locus YLR113W, strain HOG1, stronger effect = lower value 0.987 | locus YLR221C, strain rsa3, stronger effect = lower value 0.989 | locus YLR258W, strain gsy2, stronger effect = lower value 0.988 | locus YLR262C, strain YPT6 (second series), stronger effect = lower value 0.97 | locus YLR320W, strain mms22, stronger effect = lower value 0.993 | locus YLR342W, strain FKS1, stronger effect = lower value 0.983 | locus YLR357W, strain rsc2, stronger effect = lower value 0.997 | locus YLR370C, strain arc18, stronger effect = lower value 0.983 | locus YLR384C, strain iki3, stronger effect = lower value 0.976 | locus YML120C, strain ndi1, stronger effect = lower value 0.981 | locus YMR058W, strain fet3, stronger effect = lower value 0.969 | locus YMR125W, strain sto1, stronger effect = lower value 0.973 | locus YMR129W, stronger effect = lower value 0.995 | locus YMR205C, strain PFK2, stronger effect = lower value 0.98 | locus YMR231W, strain pep5, stronger effect = lower value 0.987 | locus YNL071W, strain lat1, stronger effect = lower value 0.989 | locus YNL183C, strain NPR1, stronger effect = lower value 0.94 | locus YNL209W, strain ssb2, stronger effect = lower value 0.985 | locus YNL248C, strain rpa49, stronger effect = lower value 0.993 | locus YNL322C, strain KRE1 (second series), stronger effect = lower value 0.987 | locus YNR049C, strain mso1, stronger effect = lower value 0.99 | locus YOR001W, strain rrp6, stronger effect = lower value 1.01 | locus YOR070C, strain gyp1, stronger effect = lower value 0.973 | locus YOR080W, strain dia2, stronger effect = lower value 0.994 | locus YOR083W, strain WHI5, stronger effect = lower value 1.01 | locus YOR106W, strain vam3, stronger effect = lower value 0.99 | locus YOR231W, strain MKK1, stronger effect = lower value 0.977 | locus YOR265W, strain rbl2, stronger effect = lower value 0.99 | locus YOR270C, strain vph1, stronger effect = lower value 0.947 | locus YOR290C, strain snf2, stronger effect = lower value 0.974 | locus YPL051W, strain arl3, stronger effect = lower value 1 | locus YPL078C, strain atp4, stronger effect = lower value 1.01 | locus YPL106C, strain sse1, stronger effect = lower value 0.967 | locus YPL240C, strain hsp82, stronger effect = lower value 0.996 | locus YPL256C, strain CLN2, stronger effect = lower value 0.968

Cc1c(C(=O)c2cccc3ccccc23)c2cccc3c2n1[C@H](CN1CCOCC1)CO3
inactive: locus YAL013W, strain DEP1, stronger effect = lower value 0.978 | locus YAL040C, strain CLN3, stronger effect = lower value 1.01 | locus YCL061C, strain MRC1 (second series), stronger effect = lower value 0.986 | locus YDR363W, strain ESC2, stronger effect = lower value 0.973 | locus YER002W, strain NOP16, stronger effect = lower value 0.998 | locus YMR307W, strain GAS1, stronger effect = lower value 1.01 | locus YNL153C, strain GIM3, stronger effect = lower value 0.983 | locus YNL175C, strain NOP13, stronger effect = lower value 0.992 | locus YNL197C, strain WHI3, stronger effect = lower value 0.988 | locus YNL224C, strain SQS1, stronger effect = lower value 1.02 | locus YOR083W, strain WHI5 (second series), stronger effect = lower value 1.02
